Reference: PubChem BioAssay (NCATS)
Results filed as inconclusive are left out. Activity calls are given as the source filed them. Unless noted, the call rests on the fitted dose curve; in most records, active means well fitted curve in the direction sought with a large enough effect; inconclusive means small, poorly fitted or top-dose-only effect, or another doubt; inactive means no such curve, though single readings can be large; an effect the other way counts as inactive or inconclusive.

Key:
[1] = Cell Viability - BJ (AID 421; calls by dose curve;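 further: potency means the concentration at half of the fitted maximal effect; cells exposed to compound for 40 hours at 37 °C before readout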); details: BJ fibroblast viability, qHTS
Summary of the method: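 Quantitative HTS: ATP depletion in BJ cells after 40 hr compound exposure in complete culture medium, detected with CellTiter-Glo; AC50 from standard Hill fits.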

[2] = Cell Viability - Jurkat (AID 426;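 active means dose-dependent loss of cell ATP signal giving a full or clear fitted curve, ranked by lower potency value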; further: potency means the concentration at half of the fitted maximal effect); details: qHTS
Summary of the method: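 Cells of the human T-cell leukemia line Jurkat (E6-1) are seeded at 5000 per well, treated with compound across a concentration range for 40 hours at 37 °C, then lysed with CellTiter-Glo; luminescence reports ATP.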

[3] = Cell Viability - Hek293 (AID 427;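 active means compounds whose dose-response curve shows a full or clear partial loss of cell viability, called from curve shape rather than a numeric limit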;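 further: potency means the concentration at half of the fitted maximal effect; cells exposed to compound for 40 hours at 37 °C before reading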); details: qHTS
Summary of the method: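 AC50 values derive from Hill-modelled concentration-response of ATP-based luminescence, normalized between DMSO-only and 100 uM tamoxifen controls. Cells were exposed in complete culture medium for 40 hr at 37 °C before detection.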

[4] = Cell Viability - HepG2 (AID 433; calls by dose curve;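 further: potency means the concentration at half of the fitted maximal effect; potency for ATP loss meaning cytotoxicity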); details: qHTS
Summary of the method: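 HepG2 cells, 1500 per well, treated 40 hr at 37 °C in complete medium; viability from intracellular ATP by CellTiter-Glo luminescence. Normalized to DMSO and 100 uM tamoxifen; AC50 from Hill fit of qHTS concentration-response.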

[5] = Cell Viability - MRC5 (AID 434; calls by dose curve;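 further: potency means the concentration at half of the fitted maximal effect; potency reflects cytotoxicity seen as loss of intracellular ATP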); details: MRC5 lung fibroblast viability, qHTS
Summary of the method: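 ATP luminescence read-out (CellTiter-Glo, 20 min RT) after 40 hr, 37 °C compound exposure of 1500 MRC5 cells/well. Data normalized to DMSO (basal) and 100 uM tamoxifen (100% inhibition); AC50 from standard Hill equation.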

[6] = Cell Viability - SK-N-SH (AID 435; calls by dose curve;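 further: potency means the concentration at half of the fitted maximal effect; compound exposure lasted 40 h at 37 °C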); details: SK-N-SH neuroblastoma cell viability qHTS
Summary of the method: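 SK-N-SH neuroblastoma cells (1500/well) treated 40 h at 37 °C in complete medium; viability read as cellular ATP by CellTiter-Glo luminescence. Normalized to DMSO and 100 uM tamoxifen; AC50 from Hill fits of qHTS concentration-response.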

[7] = Cell Viability - N2a (AID 540); details: N2a mouse neuroblastoma cell viability; at 92.2 µM (top of the series);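 further: plate controls were DMSO alone for no effect and tamoxifen control for full effect; nearly all actives have a fitted effect of over 45% in size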
Summary of the method: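 Cytotoxicity was scored as loss of cellular ATP in N2a cells, a mouse neuroblastoma line. Compounds are applied in a qHTS concentration series for 40 hr at 37 °C.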

[8] = Cell Viability - NIH 3T3 (AID 541); details: NIH 3T3 cell viability, qHTS; activity change, negative = cytotoxicity: at 92.2 µM (top of the series);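 further: plate controls were DMSO alone for no effect and tamoxifen positive control for full effect; nearly all actives have a fitted effect of over 25% in size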
Summary of the method: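 Cells seeded at 1000/well, rested 5 hr at 37 °C, then dosed and incubated 40 hr at 37 °C. CellTiter-Glo added, 20 min room temperature, luminescence read. AC50 by Hill fit.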

[9] = Cell Viability - HUV-EC-C (AID 542); further: on the % scale 0 is the no-effect control and ±100 the full control effect; nearly all actives have a fitted effect of over 35% in size
Summary of the method: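 Cells were seeded at 1000 per well and incubated 5 hr at 37 °C before compound addition. After 40 hr at 37 °C, CellTiter-Glo reagent was added for 20 min and luminescence read. AC50 values came from Hill-equation modelling.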

[10] = Cell Viability - SH-SY5Y (AID 544); details: SH-SY5Y neuroblastoma cell viability; viability change, negative = cytotoxic: at 92.2 µM (top of the series);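 further: 0% = DMSO alone and -100% = 100 µM tamoxifen; nearly all actives have a fitted effect of over 55% in size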
Summary of the method: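 Cells were plated at 1500 per well and allowed 5 hr at 37 °C. Compounds were added across a concentration range and incubated 40 hr at 37 °C. CellTiter-Glo was added for 20 min at room temperature before luminescence reading.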

[11] = Cell Viability - Renal Proximal Tubule (AID 545); details: renal proximal tubule cells viability; at 91.7 µM (top of the series), primary cells of rat origin unless noted;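 further: 0% = DMSO only and -100% = 100 µM tamoxifen; nearly all actives have a fitted effect of over 40% in size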
Summary of the method: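 Rat renal proximal tubule primary cells, 1000/well, exposed to compounds for 40 hr at 37 °C in complete medium; cellular ATP read by CellTiter-Glo luminescence. AC50 from concentration-response fitted with standard Hill equation.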

[12] = Cell Viability - Mesenchymal (AID 546);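 further: cells exposed to compound for 40 hours before reading; 0% = DMSO only and -100% = 100 µM tamoxifen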
Summary of the method: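 Human renal mesenchymal cells (glomerulus-derived), 1000 cells/well, 5 hr 37 °C pre-incubation; compound 40 hr, 37 °C; CellTiter-Glo, 20 min RT; luminescence; AC50 via Hill equation.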

[13] = Cellular Toxicity (caspase-3) HepG2 (AID 654);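 further: cells exposed to compound for 16 hours before reading; 0% = DMSO alone and 100% = caspase signal from 100 µM tamoxifen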
Summary of the method: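 Caspase 3/7 activation in HepG2 is measured as rising luminescence after a 16 hr treatment at 37 °C. Values are scaled between DMSO basal and 100 uM tamoxifen, and AC50 is fitted with the Hill equation.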

[14] = Cellular Toxicity (caspase-3) HUV-EC-C (AID 656);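 further: 0% = DMSO basal and 100% = 100 µM tamoxifen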
Summary of the method: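 HUV-EC-C cells (1000/well) in complete medium, compound-treated 16 h at 37 °C; caspase-3/7 activity read by Caspase-Glo 3/7 luminescence. Normalized to DMSO (basal) and 100 uM tamoxifen (100%); AC50 from Hill-equation concentration-response fits.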

[15] = Cellular Toxicity (caspase-3) SHSY5Y (AID 657)
Summary of the method: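 SH-SY5Y human neuroblastoma cells, 1500/well, exposed to compound for 16 hours at 37 °C in complete medium. Caspase-3/7 activity read by Caspase-Glo luminescence after 1 hr at room temperature, normalized to DMSO and 10 uM staurosporine; AC50 from Hill fit.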

[16] = Cellular Toxicity (caspase-3) BJ (AID 658)
Summary of the method: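 qHTS, BJ fibroblasts, 1000 cells/well; 5 hr preincubation, 16 hr compound, 37 °C; Caspase-Glo 3/7 reagent, 1 hr RT; luminescence. DMSO = 0%, 10 uM staurosporine = 100%. Hill-equation AC50.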

[17] = Cellular Toxicity (caspase-3) MRC-5 (AID 659)
Summary of the method: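 MRC-5 fibroblasts, 1500/well; 16 h cpd, 37 °C; Caspase-Glo 3/7, 1 h RT; lumi read. Norm: DMSO = 0%, 10 uM staurosporine = 100%. Hill-fit AC50 from qHTS conc-response.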

[18] = Cellular Toxicity (caspase-3) Mesangial (AID 660);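 further: cells exposed to compound for 16 h before the caspase read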
Summary of the method: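 Seed cells derived from normal human renal glomeruli, incubate 5 h, add compounds across concentrations and incubate 16 h at 37 °C. Caspase 3/7 activation is then quantified by luciferase light, with AC50 derived by Hill modeling.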

[19] = Cellular Toxicity (caspase-3) SK-N-SH (AID 661)
Summary of the method: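 Cells were seeded and incubated 5 hr at 37 °C, dosed with compound over a concentration range for 16 hr, then given Caspase-Glo 3/7 reagent for 1 hr at room temperature before luminescence reading.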

[20] = Cellular Toxicity (caspase-3) H-4-II-E (AID 663);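 further: cells exposed to compound for 16 hr before readout; 0% = DMSO basal and 100% = 100 µM tamoxifen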
Summary of the method: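 H-4-II-E rat hepatoma, 1500 cells/well, 5 hr settle at 37 °C; compound 16 hr, 37 °C, complete medium; Caspase-Glo 3/7, 20 min RT; luminescence. DMSO = 0%, 100 uM tamoxifen = 100%; Hill-equation AC50.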

[21] = Cellular Toxicity (caspase-3) Hek293 (AID 664);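 further: cells exposed to compound for 16 h at 37 °C before readout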
Summary of the method: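 qHTS, HEK293 (human embryonic kidney), 16 h cpd exposure in complete medium. Caspase-3/7 activation = luminescence increase; normalized to DMSO/100 uM tamoxifen; Hill-fit AC50.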

[22] = Cellular Toxicity (caspase-3) N2a (AID 665); details: N2a cells, luminescence, normalized: DMSO 0%, 10 µM staurosporine 100%; at 92.2 µM (top of the series);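 further: compound exposure lasted 16 h at 37 °C before readout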
Summary of the method: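 Caspase-3/7 activation, measured as increased luminescence from aminoluciferin release, is quantified in mouse N2a cells exposed to compounds for 16 h. Values are normalized to DMSO and 10 uM staurosporine, with AC50 derived by Hill modelling.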

[23] = Cellular Toxicity (caspase-3) NIH 3T3 (AID 666);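 further: caspase signal read after 16 h compound exposure; 0% = DMSO basal and 100% = 100 µM tamoxifen stimulation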
Summary of the method: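 Cells were plated at 1000 per well and incubated 5 hr at 37°C, then compound was added for 16 hr. Caspase-Glo 3/7 reagent followed for 20 min at room temperature before luminescence was read.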

CCCCOC(=O)c1ccccc1C(=O)OCCCC
inactive: Potency [1] > 92 µM | Potency [2] > 92 µM | Potency [3] > 92 µM | Potency [4] > 92 µM | Potency [5] > 92 µM | Potency [6] > 92 µM | activity change, negative = cytotoxicity [7] -7.34% | activity change, negative = cytotoxicity [8] -3.85% | Potency [9] | Potency [10] | activity change, negative = cytotoxicity [11] 1.09% [at 91.7 µM] | outcome [12] | outcome [13] | outcome [14] | outcome [15] | outcome [16] | outcome [17] | outcome [18] | outcome [19] | outcome [20] | outcome [21] | caspase-3 activation [22] -1.36% | outcome [23]
